Values joined by “and” are separate entries in the source; they are usually repeats but may differ in a detail not shown here. Identical values can stand only once. This is part of a sample that, as a whole, favours compounds with a hit. Of some 83,000 tested, about 20% had one in any assay.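 Single-dose data. Exposure time 48 hours. Values below 10 considered active.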 Values without a mark were called inactive. Active and inactive are the calls of the source.
What was measured:
Experiment in all cases: NCI-60 one-dose screen, 48 h (100 = growth as untreated, 0 = no growth, -100 = all killed)
Details in all cases: 10 µM unless noted
MOLT-4 leukemia = tested on: MOLT-4 leukemia
SR leukemia = tested on: SR leukemia
RPMI-8226 leukemia = tested on: RPMI-8226 leukemia
OVCAR-8 ovarian = tested on: OVCAR-8 ovarian
OVCAR-5 ovarian = tested on: OVCAR-5 ovarian
OVCAR-4 ovarian = tested on: OVCAR-4 ovarian
SK-OV-3 ovarian = tested on: SK-OV-3 ovarian
IGROV1 ovarian = tested on: IGROV1 ovarian
OVCAR-3 ovarian = tested on: OVCAR-3 ovarian
HS 578T breast = tested on: HS 578T breast
NCI/ADR-RES ovarian = tested on: NCI/ADR-RES ovarian
T-47D breast = tested on: T-47D breast
BT-549 breast = tested on: BT-549 breast
MDA-MB-435 melanoma = tested on: MDA-MB-435 melanoma
SW-620 colon = tested on: SW-620 colon
MCF7 breast = tested on: MCF7 breast
HCT-116 colon = tested on: HCT-116 colon
HCC-2998 colon = tested on: HCC-2998 colon
KM12 colon = tested on: KM12 colon

SMILES	growth (MOLT-4 leukemia)	growth (SR leukemia)	growth (RPMI-8226 leukemia)	growth (OVCAR-8 ovarian)	growth (OVCAR-5 ovarian)	growth (OVCAR-4 ovarian)	growth (SK-OV-3 ovarian)	growth (IGROV1 ovarian)	growth (OVCAR-3 ovarian)	growth (HS 578T breast)	growth (NCI/ADR-RES ovarian)	growth (T-47D breast)	growth (BT-549 breast)	growth (MDA-MB-435 melanoma)	growth (SW-620 colon)	growth (MCF7 breast)	growth (HCT-116 colon)	growth (HCC-2998 colon)	growth (KM12 colon)
COC(=O)C1=CCCN(C)C1	105% and 97.6%	99.7% and 110%	106%	105%	94.9%	107% and 101%	111% and 110%	102% and 145%	120% and 118%	104% and 117%	107% and 115%	101% and 113%	97.7%	98.9% and 96.1%	111% and 110%	96.1% and 101%	102% and 108%	102% and 124%	117% and 109%
COC(=O)[C@@H](C)C[C@H](Cc1ccccc1)NC(=O)c1cccc([C@@H](C[C@H](C(C)C)N(C)C(=O)[C@@H](NC(=O)[C@H]2CCCCN2C)C2CC2)OC(C)=O)n1	14.6%	14.5%	25.4%	14.4%	38.2%	52%	1.39% (active)	23.3%	-47.5% (active)	27%	16.4%	63.1%	-17.1% (active)	-25.4% (active)	23%	14%	1.92% (active)	13%	-1.96% (active)
O=C1c2ccccc2C(=O)N1N1CC1c1ccccc1 (centres undefined)	83.5%	77.9%	101%	112%	113%	101%	102%	95.4%	107%	112%	104%	89.2%	99%	102%	105%	84.1%	95.4%	103%	104%
CCOC(=O)c1ccccc1C(=O)OCC	101%	128%	88.1%	84%	99.9%	96.4%	113%	64.7%	107%	95.5%	102%	100%	95.6%	91.5%		97.8%	100%	110%	104%
Cc1ccc(P(=O)(O)O)cc1	116%	97.9%	112%	110%	114%	101%	128%	111%	118%	97.7%	106%	98.8%	122%	107%	105%	98.6%	104%	103%	104%
CC[C@@H](C)C(=O)O[C@H]1[C@H](O)[C@H]2[C@@H](CN3C[C@@H](C)CC[C@H]3[C@@]2(C)O)[C@@H]2C[C@]34O[C@]5(O)[C@@H](OC(=O)[C@@](C)(O)CC)CC[C@@]3(C)[C@@H]5[C@@H](OC(C)=O)[C@@H](OC(C)=O)[C@H]4[C@@]21O	87.3%	100%	94.1%	94.2%	103%	95.1%	93.9%	106%	106%	97.3%	104%	97.3%	99.7%	115%	95.2%	98.4%	98.1%	87.9%	100%
CC1(C)CN=C(NN=C(/C=C/c2ccc(C(F)(F)F)cc2)/C=C/c2ccc(C(F)(F)F)cc2)NC1	-59.1% (active)	-57% (active)	-26.8% (active)	-64% (active)	-87.5% (active)	-92.3% (active)	-7.65% (active)	22%	-88% (active)	-38% (active)	-68.4% (active)	-86.1% (active)	-16.8% (active)	-83.6% (active)	-52.6% (active)	-99.5% (active)	-85.8% (active)		-86.8% (active)
O=C=Nc1ccc(Br)cc1	111%	98.5%	98.9%	107%	109%	98.5%	99.1%	112%	105%	106%	107%	92.2%	98.3%	108%	103%	97.8%	94.3%	100%	105%
CN1[C@@H](CC(=O)c2ccccc2)CCC[C@H]1CC(=O)c1ccccc1	111%	111%	120%	93.3%	101%	107%	117%	26.5%	101%	83%	99%	103%		97.5%	112%	93.3%	101%	126%	110%
CC[C@H](C)[C@H](NC(=O)c1ncccn1)C(=O)N(C)[C@H](C[C@@H](OC(C)=O)c1nc(C(=O)N[C@@H](Cc2ccccc2)C[C@H](C)C(=O)OC)cs1)C(C)C	20.2%	14.7%	17.7%	22.8%	74.3%	50.6%	44.1%	49.5%	-18.4% (active)	18.3%	70.6%	52.6%		-24.6% (active)	25.8%	18.9%	2.48% (active)	60.9%	16.1%
CCC(Br)(CC)C(=O)NC(N)=O	99.2%	105%	109%	113%	101%	101%	114%	110%	111%	106%	116%	101%		102%		94.6%	93%	105%	104%
Nc1ccc(P(=O)(O)O)cc1	110% and 112%	108% and 115%	97.8% and 104%	101% and 98.4%	97.6% and 99.8%	90.7%	104% and 108%	97.9% and 111%	107% and 110%	110%	93.1% and 102%	101%	115% and 98.3%	107% and 105%	103% and 106%	103% and 89.1%	112% and 103%	100% and 96%	109% and 99.6%
O=C(O)CNCP(=O)(O)O	92.4%	95.3%	99.1%	104%	120%	111%	113%	106%	119%	121%	110%	111%		104%	110%	96.2%	103%	99.2%	113%
CC[C@H](C)[C@H](NC(=O)C12CC(NC)(C1)C2)C(=O)N(C)[C@H](C[C@@H](OC(C)=O)c1nc(C(=O)N[C@@H](Cc2ccccc2)C[C@H](C)C(=O)OC)cs1)C(C)C	8.66% (active)	-2.59% (active)	26.3%	17.5%	52.7%	50.3%	39.6%	29.7%	-14.1% (active)	39.2%	68.9%	51.9%	-22.4% (active)	-17.5% (active)	39.5%	15%	1.15% (active)	8.1% (active)	6.78% (active)

— PubChem BioAssay (NCI)
